Measured values as given in the supplement of paper PMC6555819.

Key:
Assay in all cases: PBM binding z-score (relative to random genomic background probes); higher = stronger binding; sequences stand for … in GC…GCGATTGACAGCGTAGAATGAAGG
[1] = test system: FXR:RXRa (NR concentration 270 nM, RXRa partner concentration 90 nM)
Procedure, shortened: (§1)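 Custom Agilent 4×180K protein-binding microarrays carried double-stranded probes, each with a 34-nt variable region. These regions held direct-repeat seeds, single-nucleotide variants, half-site ablations and random human genomic background sequences. Ligand-free nuclear receptor dimers were incubated on the arrays for 1 h, antibodies against each partner (one per run) detected binding, and scanned fluorescence was regression-normalized. Binding z-scores take the random background probes as reference.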

[2] = test system: LXRa:RXRa (NR concentration 270 nM, RXRa partner concentration 90 nM)
Procedure, shortened: as §1

[3] = test system: LXRa homodimer (NR concentration 270 nM)
Procedure, shortened: as §1

[4] = test system: LXRb:RXRa (NR concentration 270 nM, RXRa partner concentration 90 nM)
Procedure, shortened: as §1

[5] = test system: LXRb homodimer (NR concentration 270 nM)
Procedure, shortened: as §1

[6] = test system: PPARa:RXRa (NR concentration 270 nM, RXRa partner concentration 90 nM)
Procedure, shortened: as §1

[7] = test system: PPARg:RXRa (NR concentration 180 nM, RXRa partner concentration 90 nM)
Procedure, shortened: as §1

[8] = test system: PPARg:RXRa 270nM:90nM, anti-RXR (NR concentration 270 nM, RXRa partner concentration 90 nM)
Procedure, shortened: as §1

[9] = test system: PPARg:RXRa 30nM:10nM, anti-RXR (NR concentration 30 nM, RXRa partner concentration 10 nM)
Procedure, shortened: as §1

[10] = test system: PPARg:RXRa 90nM:30nM, anti-RXR (NR concentration 90 nM, RXRa partner concentration 30 nM)
Procedure, shortened: as §1

[11] = test system: PPARg:RXRa DBDmut IVT, anti-RXR (DBD mutation: RXRa K156A/R161A, NR concentration 270 nM, RXRa partner concentration 90 nM)
Procedure, shortened: as §1

[12] = test system: PPARg:RXRa IVT, anti-PPARg (NR concentration 270 nM, RXRa partner concentration 90 nM)
Procedure, shortened: as §1

[13] = test system: PPARg DBDmut:RXRa IVT, anti-PPARg (DBD mutation: PPARg1 K132A/R137A, NR concentration 270 nM, RXRa partner concentration 90 nM)
Procedure, shortened: as §1

[14] = test system: PPARg DBDmut IVT, anti-PPARg (DBD mutation: PPARg1 K132A/R137A, NR concentration 270 nM)
Procedure, shortened: as §1

[15] = test system: PPARg homodimer (NR concentration 180 nM)
Procedure, shortened: as §1

[16] = test system: PXR:RXRa (NR concentration 270 nM, RXRa partner concentration 90 nM)
Procedure, shortened: as §1

[17] = test system: PXR homodimer (NR concentration 270 nM)
Procedure, shortened: as §1

[18] = test system: RARa:RXR (NR concentration 270 nM, RXRa partner concentration 90 nM)
Procedure, shortened: as §1

[19] = test system: RARa homodimer (NR concentration 270 nM)
Procedure, shortened: as §1

[20] = test system: RARb:RXRa (NR concentration 270 nM, RXRa partner concentration 90 nM)
Procedure, shortened: as §1

| Sequence | PBM binding z-score [1] | PBM binding z-score [2] | PBM binding z-score [3] | PBM binding z-score [4] | PBM binding z-score [5] | PBM binding z-score [6] | PBM binding z-score [7] | PBM binding z-score [8] | PBM binding z-score [9] | PBM binding z-score [10] | PBM binding z-score [11] | PBM binding z-score [12] | PBM binding z-score [13] | PBM binding z-score [14] | PBM binding z-score [15] | PBM binding z-score [16] | PBM binding z-score [17] | PBM binding z-score [18] | PBM binding z-score [19] | PBM binding z-score [20] |
| --- | --- | --- | --- | --- | --- | --- | --- | --- | --- | --- | --- | --- | --- | --- | --- | --- | --- | --- | --- | --- |
| TCGAGTAGGTTACCAATGGGGCATTCATCTTTCT | -0.000727 | 1.01 | -0.201 | 1.21 | -0.516 | 1.23 | 0.329 | 1.33 | 1.28 | 1.18 | 3.66 | 2.75 | -0.207 | -0.196 | 0.277 | 0.256 | -0.536 | 0.587 | -0.332 | 0.994 |
| TAGCCTAGGTCATGGGCCAGGATACCACGCGAAC | 4.32 | 3.44 | 0.422 | 2.16 | -0.43 | 4.16 | 3.93 | 3.93 | 1.12 | 2.85 | 1.37 | 3.45 | 0.121 | 0.0645 | 0.888 | 1.54 | -0.528 | 2.52 | -0.123 | 3.8 |
| ATATGTAGGTTAGCTGCGGTCATTCAGACTAGGC | 1.46 | 5.96 | 4.17 | 2.56 | 0.134 | 2.82 | 3.47 | 3.02 | 0.942 | 2.27 | 6.89 | 6.05 | 1.21 | 1.12 | 0.698 | 3.39 | 0.151 | 1.21 | 0.221 | 1.88 |
| CGTCCAAGGTCATAGGCGGTCAGTGAAGACAGAT | 7.45 | 6.83 | 2.89 | 4.79 | 0.324 | 5.55 | 4.7 | 5.18 | 1.82 | 3.6 | 2.93 | 3.58 | -0.0996 | 0.332 | 2.85 | 5.12 | 1.57 | 4.75 | 1.15 | 4.94 |
| TTACCAATGTGAAGGTCGTTGATCCCTCTGTAGA | 1.87 | 2.22 | 0.434 | 1.74 | 0.0606 | 1.3 | -0.039 | 1.1 | 1.12 | 0.829 | 0.314 | 0.221 | -0.143 | 0.211 | 0.84 | 1.37 | 0.539 | 1.45 | 0.451 | 0.862 |
| TAGCCTAGGTCATGCGCGCCAGTATAGTGTCGGC | 4.7 | 3.47 | 0.451 | 2.36 | 0.289 | 3.98 | 2.68 | 2.89 | 0.197 | 1.79 | 2 | 3.17 | 0.974 | 0.266 | 2.85 | 1.55 | -0.618 | 2.62 | -0.473 | 3.74 |
| GTACCAAGGTCAATAGGTCGTTGATGAGTAGGCG | 6.19 | 4.5 | 0.864 | 3.74 | 0.614 | 5.37 | 5.15 | 5.05 | 2.14 | 4.13 | 2.92 | 4.42 | -0.00557 | 0.159 | 2.8 | 4.09 | 0.916 | 4.91 | 0.768 | 5.2 |
